Where “and” joins values, the source holds several entries; their conditions need not be identical. Equal values may be shown once. Results filed as inconclusive are left out. Some structures have more than one record in an assay (separate samples or runs), and their calls can disagree. Calls of active or inactive are those of the source. Unless noted, calls come from the whole dose curve; as a rule, active = well fitted curve in the direction sought with a large enough effect; inconclusive = small, poorly fitted or top-dose-only effect, or another doubt; inactive = no such curve, though single readings can be large; an effect the other way counts as inactive or inconclusive.
Experiments:
[1] = qHTS profiling of the MIPE4 collection as inhibitors of Plasmodium falciparum (HB3) proliferation (AID 743347; call rule not given here;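 note: plate controls were DMSO vehicle wells for no effect and artemisinin wells for full effect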); conditions: P. falciparum HB3 in erythrocytes, SYBR Green DNA, 72 h; at 28.5 µM (top of the series) unless noted
Procedure, shortened: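 Erythrocytes infected with P. falciparum (0.3% parasitemia, 2.5% hematocrit) incubated with compounds 72 h at 37 C, 5% CO2. Lysis with saponin/Triton buffer containing SYBR Green I, overnight at room temperature in the dark; DNA fluorescence (485/535 nm) normalised to 0.29 uM artemisinin and DMSO.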

[2] = High-throughput drug toxicity screening in the BPDCN cell line Gen2.2 (AID 1224824; call rule not given here;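 note: cells exposed to compounds for 48 h before reading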); conditions: Gen2.2 BPDCN cells; at 45.8 µM (top of the series) unless noted
Procedure, shortened: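 Readout is ATP luminescence from Gen2.2 cells after two days of drug exposure in serum-containing medium at 37 °C. Values express percent activity, with vehicle defining full signal and 9.2 uM bortezomib defining zero.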

[3] = High-throughput drug toxicity screening in the BPDCN cell line Cal-1 (AID 1224825; call rule not given here); conditions: Cal-1 BPDCN cell viability, qHTS; at 45.8 µM (top of the series) unless noted
Procedure, shortened: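 Cal-1 cells, 500 per well in phenol-red-free RPMI with 10% FBS, exposed to compounds for 48 hours at 37C, 5% CO2. Viability read by CellTiter-Glo luminescence; percent activity normalized to DMSO (100%) and 9.2 uM bortezomib final (0%).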

[4] = qHTS assay for measurement of the activity of small molecule inhibitors on Zika virus induced Caspase-3 activity in human iPSC derived neural progenitor cells (hNPCs) (AID 1224857); note: nearly all actives have a fitted effect of over 65% in size; note: potency is the fitted concentration of half-maximal effect
Procedure, shortened: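 hNPCs seeded 350 cells/well, cultured 16–20 h; compounds added 1 h before ZIKV (2 FFU/cell), 37 C 6 h. Caspase-Glo 3/7 luminescence after 30 min RT; % inhibition from induction scaled to uninfected (0%) and infected (100%) wells.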

[5] = qHTS assay for measurement of the activity of small molecule inhibitors on Zika virus induced Caspase-3 activity in human astrocytoma cells (AID 1224859);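 note: plate controls were ZIKV-infected untreated cells for no effect and uninfected cells for full effect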
Procedure, shortened: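 Luminescence read-out (Caspase-Glo 3/7, 30 min RT) of caspase activity in SNB-19 cells infected 6 h with ZIKV, 2 FFU/cell, after 1 h compound pretreatment; % inhibition from induction normalised to uninfected (0%) and infected (100%) wells.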

[6] = qHTS Screen of the MIPE 4.0 Collection Against Ewings Sarcoma (RDES) (AID 1259252); note: nearly all actives have a fitted effect of over 35% in size; note: potency is the fitted concentration of half-maximal effect
Procedure, shortened: (§1)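 Viability screen: 48 h incubation at 37C, 95% humidity, 5% CO2 with serially titrated compound, followed by CellTiter-Glo readout.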

[7] = qHTS Screen of the MIPE 4.0 Collection Against Ewings Sarcoma (TC71) (AID 1259253); note: nearly all actives have a fitted effect of over 40% in size; note: potency is the fitted concentration of half-maximal effect
Procedure, shortened: as §1

[8] = qHTS Screen of the MIPE 4.0 Collection Against Ewings Sarcoma (EW8) (AID 1259255); note: nearly all actives have a fitted effect of over 35% in size; note: potency is the fitted concentration of half-maximal effect;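 for viability: 100% = DMSO-treated cells and 0% = medium-only wells without cells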
Procedure, shortened: as §1

[9] = qHTS Screen of the MIPE 4.0 Collection Against Ewings Sarcoma (TC32) (AID 1259256); note: nearly all actives have a fitted effect of over 45% in size; note: potency is the fitted concentration of half-maximal effect
Procedure, shortened: as §1

[10] = qHTS assay to identify small molecule inhibitors of chordoma cells - UCH-1 (AID 1259355); note: nearly all actives have a fitted effect of over 55% in size; note: potency is the fitted concentration of half-maximal effect
Procedure, shortened: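 Cells (800/well) were seeded and left overnight at 37 C, 5% CO2, then treated with drugs at 15 concentrations plus a combination mix of auranofin, camptothecin, doxorubicin, rubitecan and topotecan. Viability after 48hr was read by CellTiter-Glo luminescence.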

In the case of `COc1nc(C)nc(Cl)c1NC1=NCCN1`, the growth, % of control [1] is reported as 98.4%, the cell viability, % of control (lower = more cytotoxic) [2] is reported as 136% and the viability (% of control) [3] is reported as 97.7%. The Potency [4] was “inactive”, the Potency [5] was “inactive” and the Potency [6] was “inactive”. The Potency [7] was “inactive”, the Potency [8] was “inactive” and the Potency [9] was “inactive”. For the same compound, the Potency [10] was “inactive”.
For `CN1C2CCC1CC(OC(=O)C(CO)c1ccccc1)C2` (centres undefined), the cell viability, % of control (lower = more cytotoxic) [2] was 172%, the viability (% of control) [3] was 113% and the Potency [4] was “inactive”. The Potency [5] was “inactive”.
For `COc1ccc2[nH]cc(CCNC(C)=O)c2c1`, the growth, % of control [1] was 79.2% and 70.9%, the cell viability, % of control (lower = more cytotoxic) [2] was 132% and the viability (% of control) [3] was 65.3%. For the same compound, the Potency [4] was “inactive”, the Potency [5] was “inactive” and the Potency [6] was 1.18 µM (active). For the same compound, the Potency [8] was 2.96 µM (active) and the Potency [9] was 3.32 µM (active).
For `CCCCc1oc2ccccc2c1C(=O)c1cc(I)c(OCCN(CC)CC)c(I)c1`, the growth, % of control [1] was 8.19%, the cell viability, % of control (lower = more cytotoxic) [2] was 84.7% and the viability (% of control) [3] was 8.13%. For the same compound, the Potency [4] was “inactive”, the Potency [5] was “inactive” and the Potency [6] was 8.33 µM (active). For the same compound, the Potency [7] was 8.33 µM (active), the Potency [8] was 9.35 µM (active) and the Potency [9] was 8.33 µM (active).
`Clc1ccc2nsnc2c1NC1=NCCN1` gave a growth, % of control [1] of 67.7%, a cell viability, % of control (lower = more cytotoxic) [2] of 64.1% and a viability (% of control) [3] of 57%. For the same compound, the Potency [4] was “inactive and 20.9 µM (active)”, the Potency [5] was “inactive” and the Potency [6] was “inactive”. The Potency [8] was “inactive” and the Potency [9] was “inactive”.
Compound `CS(=O)(=O)CCNCc1ccc(-c2ccc3ncnc(Nc4ccc(OCc5cccc(F)c5)c(Cl)c4)c3c2)o1` has a growth, % of control [1] of 13%, a cell viability, % of control (lower = more cytotoxic) [2] of 4.7% and a viability (% of control) [3] of 2.82%. For the same compound, the Potency [4] was “inactive”, the Potency [5] was “inactive” and the Potency [6] was 0.59 µM (active). The Potency [7] was 2 µM (active), the Potency [8] was 8.33 µM (active) and the Potency [9] was 13.2 µM (active). The Potency [10] was “inactive”.
With `CC[N+](CC)(CC)CCOc1cccc(OCC[N+](CC)(CC)CC)c1OCC[N+](CC)(CC)CC` the cell viability, % of control (lower = more cytotoxic) [2] was 124%, the viability (% of control) [3] was 111% and the Potency [4] was “inactive”. For the same compound, the Potency [5] was “inactive”, the Potency [6] was “inactive” and the Potency [8] was “inactive”. For the same compound, the Potency [9] was “inactive” and the Potency [10] was “inactive”.
Work on `NCCc1cnc[nH]1` yielded a growth, % of control [1] of 108%, a cell viability, % of control (lower = more cytotoxic) [2] of 166% and a viability (% of control) [3] of 99.6%. For the same compound, the Potency [4] was “inactive”, the Potency [5] was “inactive” and the Potency [6] was 5.9 µM (active). For the same compound, the Potency [8] was “inactive”, the Potency [9] was “inactive” and the Potency [10] was “inactive”.
For `CCOC(=O)c1ncn2c1CN(C)C(=O)c1cc(F)ccc1-2`, the cell viability, % of control (lower = more cytotoxic) [2] was 100%, the viability (% of control) [3] was 17.4% and the Potency [4] was “inactive”. The Potency [5] was “inactive”, the Potency [6] was “inactive” and the Potency [9] was 13.2 µM (active). The Potency [10] was “inactive”.
Compound `CCc1cccc2c3c([nH]c12)C(CC)(CC(=O)O)OCC3` (centres undefined) has a growth, % of control [1] of 94.1%, a cell viability, % of control (lower = more cytotoxic) [2] of 138% and a viability (% of control) [3] of 128%. For the same compound, the Potency [4] was “inactive”, the Potency [5] was “inactive” and the Potency [6] was “inactive”. For the same compound, the Potency [8] was “inactive”, the Potency [9] was “inactive” and the Potency [10] was “inactive”.
`CC[C@@]1(O)C(=O)OCc2c1cc1n(c2=O)Cc2cc3c(CN(C)C)c(O)ccc3nc2-1` gave a growth, % of control [1] of 21.3%, a cell viability, % of control (lower = more cytotoxic) [2] of 14.6% and a viability (% of control) [3] of 3.81%. For the same compound, the Potency [4] was “inactive”, the Potency [5] was “inactive” and the Potency [6] was 0.0332 µM (active). The Potency [8] was 0.0332 µM (active).
With `CC1(C)O[C@H]2CC(=O)OC[C@]23[C@H]2CC[C@@]4(C)[C@H](c5ccoc5)OC(=O)[C@H]5O[C@]54[C@]2(C)C(=O)C[C@@H]13` the growth, % of control [1] was 107%, the cell viability, % of control (lower = more cytotoxic) [2] was 131% and the viability (% of control) [3] was 118%. For the same compound, the Potency [4] was “inactive”, the Potency [5] was “inactive” and the Potency [6] was “inactive”. The Potency [8] was “inactive”, the Potency [9] was “inactive” and the Potency [10] was “inactive”.
With `COc1cc2nc(N3CCN(C(=O)C4COc5ccccc5O4)CC3)nc(N)c2cc1OC` (centres undefined) the growth, % of control [1] was 2.34%, the cell viability, % of control (lower = more cytotoxic) [2] was 14.1% and the viability (% of control) [3] was 8.05%. The Potency [4] was “inactive”, the Potency [5] was “inactive” and the Potency [6] was “inactive”. For the same compound, the Potency [10] was “inactive”.
With `O=C(Nc1ccc([N+](=O)[O-])cc1Cl)c1cc(Cl)ccc1O` the growth, % of control [1] was 3.45%, the cell viability, % of control (lower = more cytotoxic) [2] was 10.1% and the viability (% of control) [3] was 20.3%. The Potency [4] was “inactive and 1.05 µM (active)”, the Potency [6] was 16.6 µM (active) and the Potency [7] was 1.32 µM (active). For the same compound, the Potency [8] was 16.6 µM (active), the Potency [9] was 1.32 µM (active) and the Potency [10] was 3.98 µM (active).
In the case of `OCCN(CCO)c1nc(N2CCCCC2)c2nc(N(CCO)CCO)nc(N3CCCCC3)c2n1`, the cell viability, % of control (lower = more cytotoxic) [2] is reported as 130%, the viability (% of control) [3] is reported as 95.3% and the Potency [4] is reported as “inactive”. For the same compound, the Potency [5] was “inactive” and the Potency [7] was 20.9 µM (active).
Work on `CN(CCOc1ccc(NS(C)(=O)=O)cc1)CCc1ccc(NS(C)(=O)=O)cc1` yielded a growth, % of control [1] of 56.2%, a cell viability, % of control (lower = more cytotoxic) [2] of 181% and a viability (% of control) [3] of 112%. For the same compound, the Potency [4] was “inactive”, the Potency [5] was “inactive” and the Potency [7] was 16.6 µM (active). For the same compound, the Potency [10] was “inactive”.
For `CCCNCC(O)COc1ccccc1C(=O)CCc1ccccc1` (centres undefined), the growth, % of control [1] was 6.85%, the cell viability, % of control (lower = more cytotoxic) [2] was 6.23% and the viability (% of control) [3] was 1.7%. For the same compound, the Potency [4] was “inactive”, the Potency [5] was “inactive” and the Potency [8] was 20.9 µM (active). The Potency [10] was “inactive”.
`Nc1nnc(-c2cccc(Cl)c2Cl)c(N)n1` showed a growth, % of control [1] of 98.1%, a cell viability, % of control (lower = more cytotoxic) [2] of 86.5% and a viability (% of control) [3] of 36.7%. The Potency [4] was “inactive”, the Potency [5] was “inactive” and the Potency [10] was “inactive”.
Work on `CNCCCC12CCC(c3ccccc31)c1ccccc12` yielded a growth, % of control [1] of 7.27%, a cell viability, % of control (lower = more cytotoxic) [2] of 8.38% and a viability (% of control) [3] of 13.7%. The Potency [4] was “inactive”, the Potency [5] was “inactive” and the Potency [8] was 18.7 µM (active). For the same compound, the Potency [9] was 23.5 µM (active) and the Potency [10] was “inactive”.
Compound `NC(=O)NO` has a growth, % of control [1] of 96.8%, a cell viability, % of control (lower = more cytotoxic) [2] of 4.63% and a viability (% of control) [3] of 2.6%. For the same compound, the Potency [4] was “inactive”, the Potency [5] was “inactive” and the Potency [6] was 20.9 µM (active). The Potency [9] was “inactive” and the Potency [10] was “inactive”.
Work on `COc1ccccc1OCCNCC(O)COc1cccc2[nH]c3ccccc3c12` (centres undefined) yielded a growth, % of control [1] of 5.04%, a cell viability, % of control (lower = more cytotoxic) [2] of 167% and a viability (% of control) [3] of 89.8%. The Potency [4] was “inactive”, the Potency [5] was “inactive” and the Potency [9] was “inactive”. The Potency [10] was “inactive”.
Work on `COc1ccccc1OCC(O)CN1CCN(CC(=O)Nc2c(C)cccc2C)CC1` (centres undefined) yielded a growth, % of control [1] of 101%, a cell viability, % of control (lower = more cytotoxic) [2] of 126% and a viability (% of control) [3] of 18.6%. For the same compound, the Potency [4] was “inactive”, the Potency [6] was “inactive” and the Potency [7] was “inactive”. The Potency [8] was “inactive”, the Potency [9] was “inactive” and the Potency [10] was “inactive”.
In the case of `CN(C)C(=O)C(CCN1CCC(O)(c2ccc(Cl)cc2)CC1)(c1ccccc1)c1ccccc1`, the cell viability, % of control (lower = more cytotoxic) [2] is reported as 71%, the viability (% of control) [3] is reported as 12.1% and the Potency [4] is reported as “inactive”. The Potency [5] was “inactive”, the Potency [8] was 16.6 µM (active) and the Potency [9] was 18.7 µM (active).
For `O=c1[nH]cc(F)c(=O)[nH]1`, the cell viability, % of control (lower = more cytotoxic) [2] was 118%, the viability (% of control) [3] was 29.1% and the Potency [4] was “inactive”. For the same compound, the Potency [5] was “inactive”, the Potency [6] was 5.26 µM (active) and the Potency [9] was 9.35 µM (active). For the same compound, the Potency [10] was “inactive”.
